Screening results as filed in PubChem BioAssay.
SKKanGAS inh: S. pyogenes SKKanGAS growth inhibitors in kanamycin, primary screen, streptokinase expression inhibitor project, SKKanGAS strain, BacTiter-Glo luminescence; 1.3% of 300,000 active; inhibition, % at 7.5 µM; AID 1662, 2009; 6 h;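 active = mean replicate score, as percent of positive control median, at least 50; inconclusive = mean below 50 but one replicate at or above 50; inactive = mean and every replicate below 50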;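 note: strain carries kanamycin resistance gene driven by streptokinase promoter and grows in 40 µg/ml kanamycin; loss of luminescence reflects streptokinase promoter inhibition or plain growth inhibition; 0% = median of DMSO wells and 100% = positive control at its reference dose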
tim23-1 inh: growth inhibitors of tim23-1 mutant yeast, primary screen, luminescence, uHTS; S. cerevisiae tim23-1 growth, BacTiter-Glo luminescence, 24 h; 1.3% of 330,000 active; inhibition, % at 20 µM; AID 463212, 2010;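 active = growth inhibition of the mutant yeast at or above 50%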;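 note: temperature-sensitive mutant grown at 25 °C; plate controls were DMSO-treated mutant yeast for no effect and medium wells lacking yeast for full effect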
PfHsp90 yeast 2: growth inhibition of PfHsp90-expressing yeast, primary screen, antimalarial PfHsp90 inhibitor project, S. cerevisiae, BacTiter-Glo luminescence, single point, set 2 | BacTiter-Glo ATP, 48 h; yeast lacking PDR1 and PDR3 efflux regulators | inhibition, % at 9.4 µM | 0.32% of 310,000 active;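 active = every replicate shows inhibition above about 80%, whatever the replicate mean, limit read from the data; inconclusive = mean inhibition reaches the set limit but some replicate falls short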;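 note: 0% = DMSO neutral controls and 100% = 20 µM radicicol positive controls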
ATG4B inh: ATG4B protease inhibitors, primary screen, biochemical, fluorescence, uHTS; Cysteine protease ATG4B (Homo sapiens), Q9Y4P1; ATG4B cleavage of LC3-PLA2, NBD-HPC fluorescence, 1 h; inhibition, % at 8.33 µM; 0.51% of 340,000 active; in the data active = inhibition above about 40%
Target sequence (Q9Y4P1 whole entry, looked up): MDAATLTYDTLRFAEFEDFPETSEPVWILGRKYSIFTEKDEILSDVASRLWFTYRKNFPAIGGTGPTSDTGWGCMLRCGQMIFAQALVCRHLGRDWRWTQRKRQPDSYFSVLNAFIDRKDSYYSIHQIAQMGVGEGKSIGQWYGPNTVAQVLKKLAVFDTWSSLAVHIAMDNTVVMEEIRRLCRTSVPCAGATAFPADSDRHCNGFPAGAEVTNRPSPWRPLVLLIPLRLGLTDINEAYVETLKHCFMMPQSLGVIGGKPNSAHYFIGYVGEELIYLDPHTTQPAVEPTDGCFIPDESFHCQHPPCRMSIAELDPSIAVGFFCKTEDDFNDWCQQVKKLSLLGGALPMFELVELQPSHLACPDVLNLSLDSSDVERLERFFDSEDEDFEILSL
TIM10 inh: growth inhibitors of isogenic TIM10 control yeast, primary screen, counter-screen for tim10-1 yeast inhibitor project, luminescence, uHTS; S. cerevisiae TIM10 strain growth, BacTiter-Glo luminescence, 24 h; inhibition, % at 10 µM; 1.4% of 330,000 active; AID 463195, 2010;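 active = inhibition of 40% or more at the single tested concentration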;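 note: wild-type TIM10 isogenic control strain grown at permissive 25 °C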
tim10-1 inh: growth inhibitors of tim10-1 mutant yeast, primary screen, luminescence, uHTS. S. cerevisiae tim10-1 ts strain growth, BacTiter-Glo, 24 h. inhibition, % at 20 µM. 2.2% of 330,000 active;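 active = inhibition of at least 40%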;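 note: mutant grown at 25 °C; 0% = DMSO wells with yeast and 100% = wells holding no yeast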
tim10-1 conf: growth inhibitors of tim10-1 mutant yeast, confirmation, single concentration, luminescence, S. cerevisiae; shares compounds with tim10-1 inh; S. cerevisiae tim10-1 ts strain growth, BacTiter-Glo, 24 h; inhibition, % at 20 µM; 56% of 7,400 active; AID 463213, 2010;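 active = inhibition of yeast growth at or above a set limit in either of two repeat tests at 20 µM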;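 note: tim10-1 mutant grown at permissive 25 °C to find synthetic lethal compounds; 0% = DMSO yeast wells and 100% = medium wells without yeast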
The depositor's hits bear a star; ? = inconclusive; / = no result shown. In the library only some 4.7% were active in any assay of this set; here they are far more common.

SMILES	SKKanGAS inh	tim23-1 inh	PfHsp90 yeast 2	ATG4B inh	TIM10 inh	tim10-1 inh	tim10-1 conf
Cc1n[nH]c(C)c1CN(C)C(=O)C1CCC(=O)N(CCc2cccc(F)c2)C1 (stereo not given)	4	8	0	29	11	-5	/
C=CCn1c(SCC(=O)C(C)(C)C)nnc1-c1cccs1	-8	18	/	-2	1	17	/
COc1ccc(C(=O)C(C)N(C(=O)c2ccc(Cl)cc2Cl)N2C(=O)C3C4C=CC(C4)C3C2=O)cc1 (stereo not given)	0	42	24	10	22	47*	21
COc1ccc(OC)c(S(=O)(=O)NCC(c2ccco2)S(=O)(=O)c2ccccc2)c1 (stereo not given)	-6	11	/	-8	3	43*	38*
CCOC(=O)c1ccc(S(=O)(=O)NCCN2CCOCC2)cc1	2	10	12	2	5	-10	/
O=C(CCNc1ccc(Cl)c(C(F)(F)F)c1)c1ccco1	-2	28	1	11	21	43*	22
CCn1c(COc2ccccc2)nnc1SCC(=O)NC1CC1	5	4	2	-2	-9	6	/
CC(C)(C)C1CCc2c(C(=O)N/N=C/c3cccs3)csc2C1 (stereo not given)	20	37	3	3	33	47*	32*
CCc1cc(C)cc(OCCOc2ccccc2/C=N/NC(C)=O)c1	-3	27	-40	-5	13	6	/
Oc1ccc(Oc2ncc(Cl)cc2Cl)cc1	5	37	-1	8	9	40*	34*
COc1ccnc(Oc2ccc(F)cc2)c1-c1ncn[nH]1	0	0	-6	2	5	2	/
COC(=O)c1ccccc1NC(=S)NC(=O)C1CCCCC1	-8	41	-4	10	30	41*	34*
COc1cc([N+](=O)[O-])cc(/C=N/NC(=O)CSc2nnc(-c3ccccc3)n2C)c1O	5	-4	/	5	13	1	/
O=C1CC(Sc2cccs2)C(=O)N1c1ccccc1 (stereo not given)	-4	31	27	1	19	42*	40*
O=C(Nc1nnc(-c2cccs2)o1)C1CC1	3	-10	3	-8	-6	-28	/
COCCn1c(C)cc(C(=O)CSc2nnc(-c3cccnc3)n2-c2ccccc2F)c1C	6	4	/	3	9	14	/
COc1ccc(C(c2nnnn2C2CCCC2)N2CCN(c3ccccc3)CC2)cc1 (stereo not given)	5	37	13	6	20	34	/
Cc1ccc(F)cc1NC(=S)NCCc1ccccc1	2	-1	-6	7	21	45*	24
COc1ccccc1NC(=S)NCc1ccc2c(c1)cc(C)n2C	7	28	-7	-5	21	4	/
CCCCCCC(=O)OCC(=O)c1ccc2c(c1)NC(=O)CO2	-21	30	-8	-5	3	40*	28
CC(C)OC(=O)CSc1nnc(-c2cnccn2)n1-c1ccc(Cl)cc1	-4	25	/	-9	11	41*	21
COC(=O)c1cc(C(=O)Nn2cnnc2)cc([N+](=O)[O-])c1	-1	4	-7	2	7	-5	/
CCOC(=O)c1sc(-c2ccc(Br)cc2)cc1N	0	30	-4	4	38	67*	58*
COc1ccc(C(=O)NC(=S)Nc2cccc(NC(=O)c3ccco3)c2)cc1[N+](=O)[O-]	21	-15	16	9	-39	8	/
O=C1C2C3CCCC3=C3CCCC3C2C(=O)N1c1ccc(Cl)cc1 (stereo not given)	11	39	10	-2	16	42*	31*
